Assay results from article PMC5540273 (PLoS ONE, 2017).

Legend:
PIK4CB = system: T1, PIK4CB
T1 construct: gene PI4KB

PKAC-beta = system: T2, PKAC-beta
T2 construct: gene PRKACB
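Also: kd values determined as follow-up on hits from a single-replicate KINOMEscan panel screen.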

In the case of Cc1c(Cn2c(C)c(C)n3c(=O)cc(N4CCOCC4)nc23)cccc1C(F)(F)F [GSK2328680], the Kd (PIK3CD) is reported as 0.62 µM and the Kd (PLK2) is reported as > 10 µM.
In the case of COc1cccc(NC(=O)Nc2ccc(C)c(-c3ccc(C(=O)Nc4ccncc4)cc3)c2)c1 [GSK1398474], the Kd (PIK3CG) is reported as > 10 µM.
For Fc1ccc(-c2nc3n(c2-c2ccncc2)CCS3)cc1 [GI98581], the Kd (PIK3CG) was > 10 µM.
Cc1c(Cn2c3ccccc3n3c(=O)cc(N4CCOCC4)nc23)cccc1C(F)(F)F [GSK2306394] was tested, and the Kd (PIK4CB) was > 10 µM and the Kd (PKN1) was > 10 µM.
Compound NS(=O)(=O)c1cccc(N/C=C2\C(=O)Nc3ccc(S(=O)(=O)Cc4c(Cl)cccc4Cl)cc32)c1 [GSK398099] has a Kd (PIK4CB) of 1.2 µM.
With CCc1ccc(-c2ccc3c(c2)-c2n[nH]cc2S(=O)(=O)N3C)cc1 the Kd (PIKFYVE) was > 10 µM.
CN1c2ccc(-c3ccc(C(N)=O)cc3)cc2-c2[nH]ncc2S1(=O)=O was tested, and the Kd (PIP5K1C) was 6.4 µM and the Kd (PRKD2) was > 10 µM.
CS(=O)(=O)Cc1ccc(Nc2nccc(-c3c(-c4cccc(NC(=O)C5CCCCC5)c4)nn4ncccc34)n2)cc1 [GSK350559] was tested, and the Kd (PIP5K1C) was > 10 µM.
With O=C1NC(=O)C(c2ccc(Cl)cc2)=C1Nc1cccc(Cl)c1 [SB-317651] the Kd (PKAC-beta) was > 10 µM.
CC[C@@H]1CO[C@H](C(=O)Nc2ccccc2)CN1c1cc(-c2ccc3c(N)n[nH]c3c2)nc(NC)n1 [GSK2376236] was tested, and the Kd (PKN1) was > 10 µM and the Kd (PRKX) was 0.13 µM.
CNC(=O)c1ccc(C)c(-n2c(C)cc(OCc3ccc(F)cc3F)c(Br)c2=O)c1 was tested, and the Kd (PRKCI) was > 10 µM.
With O=C(Nc1n[nH]c2cc(-c3ccsc3)ccc12)C1CC1 [SB-732932] the Kd (PRKD1) was > 10 µM.
For CNc1nc(-c2ccc3c(N)n[nH]c3c2)cc(N2C[C@@H](C(=O)Nc3ccccc3)CC[C@H]2C)n1 [GSK2298859], the Kd (PRKX) was 0.065 µM.
